# aSyn yeast inh: rescues yeast growth from alpha-synuclein toxicity | Yeast expressing alpha-synuclein, growth rescue, BacTiter-Glo, 24 h | Potency, µM (top dose mostly 46.1 µM), actives largely listed as activators | actives 0.14% (n = 370,000) | AID 652106; note: nearly all actives have a fitted effect of over 65% in size
#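 Rescue of yeast growth: cells expressing toxic alpha-synuclein, induced in galactose at OD600 0.02, incubated with compound 24 h at 30 C. ATP luminescence quantified growth; inhibitors of toxicity appear as activators.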
# FUS yeast rescue: suppressors of FUS proteinopathy in yeast; S. cerevisiae FUS-expressing, growth rescue, OD600, 24 h; Potency, µM (series often up to 76.6 µM), hits mostly activators; actives 0.24% (n = 390,000); AID 1347120; note: nearly all actives have a fitted effect of over 55% in size
#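 Yeast expressing FUS under galactose induction, OD 0.005 in 2% galactose medium; compounds in a dilution series, 24 h at 30C. Growth rescue by absorbance at 600 nm; CP55940 positive control, DMSO negative.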
# Abeta yeast res: restores growth of yeast expressing A-beta42 peptide; yeast expressing A-beta42, growth rescue, OD600, 48 h; response scale: 0% DMSO, 100% iron-clioquinol control; actives 0.063% (n = 410,000); Potency, µM (titrated, usually from 46.1 µM), usual class: activators; note: nearly all actives have a fitted effect of over 55% in size
#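 Yeast A-beta toxicity model in growth medium with pinned compounds, 48 h at 30 C; growth read as absorbance at 600 nm. Normalized to FeCl3/clioquinol equimolar mix (positive) and DMSO (negative).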
# TDP-43 yeast inh: TDP-43 toxicity inhibition in yeast. TDP-43 expressing yeast growth rescue, BacTiter-Glo, 24 h. Potency, µM (doses to about 46.1 µM), actives largely listed as activators. actives 1.8% (n = 410,000); note: nearly all actives have a fitted effect of over 50% in size
#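 Yeast expressing TDP-43 (pregrown in raffinose, seeded at OD600=0.02 in galactose medium) exposed to compounds 24 hr at 30 deg C. Growth read by BacTiter-Glo luminescence; rescue of toxicity appears as increased signal.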
# A number is an active result; n = inactive; u = inconclusive; x = no result shown; [ ] = dose if it differs, or a comment. Shown are actives, neighbours in structure and some others; about 2.1% of the full set was active somewhere. Calls come from the whole dose curve; as a rule, active = well fitted curve in the direction sought with a large enough effect; inconclusive = small, poorly fitted or top-dose-only effect, or another doubt; inactive = no such curve, though single readings can be large; an effect the other way counts as inactive or inconclusive.
SMILES,aSyn yeast inh,FUS yeast rescue,Abeta yeast res,TDP-43 yeast inh
COc1ccc(/C=C/c2noc(-c3ccccc3O)n2)cc1,n,n,n,n
Cc1cccc(NC(=O)c2ccc(COc3ccc(Cl)cc3Cl)o2)n1,n,u,n,17.8µM
CCOc1ccc2c(c1)-c1c(ssc1=S)C(C)(C)N2C(=O)CSC1=NCCS1,n,n,n,n
CCOC(=O)CSc1nc2sc(C)c(C)c2c(=O)n1C,n,n,n,11.2µM
Cc1ccc(C)c(NC(=O)c2cc(-c3ccc(Cl)cc3)nc3ccccc23)c1,x,n,x,x
COc1ccc(/C=N\NC(=S)SCN2C(=O)C3CCC(C)(C2=O)C3(C)C)cc1 (configuration not stated),u,n,n,u
C[C@@H]1CN([C@H](C)CO)C(=O)c2c(c3ccccc3n2C)-c2ccccc2CO[C@@H]1CN(C)C(=O)Nc1ccccc1C(F)(F)F,n,n,n,20µM
Cn1ccc2c(-c3ccc4c(c3)OCCO4)cc3c(c21)C1CCC3O1 (configuration not stated),n,u,n,22µM
CC1(C)N=C(SCC(=O)Nc2ccc(Cl)cc2)C(c2ccc(Cl)cc2)=N1,n,n,n,35µM
CC(=O)N1CCN(c2nc(-c3cccs3)nc3ccccc23)CC1,n,n,n,n
Cn1c(=O)c(Sc2ccccc2)c(O)c2ccccc21,n,n,n,12.6µM
Cc1cccc(OCCNc2ccc([N+](=O)[O-])cn2)c1,n,n,n,12.6µM
CC(=O)N1CCc2cc(Br)c(S(=O)(=O)CCC(=O)N3CCN(c4ccccn4)CC3)cc21,x,n,x,x
Cc1cc2oc(C(=O)NCc3ccc4c(c3)OCO4)c(C)c2cc1C,n,n,n,n
CC(C(=O)Nc1ccc(OC(F)(F)F)cc1)N1Cc2ccccc2C1=O (configuration not stated),x,n,n,n
CCOC(=O)CSc1nc(N)c(C(=O)Nc2ccc(N(C)C)cc2)s1,n,32µM,n,n
COC(=O)[C@]12C[C@H](CC(=O)NCc3cccs3)C(=O)N(Cc3cccc4ccccc34)C1=C[C@H](C(C)(C)C)O[C@@H]2C,x,10µM,x,x
CCOc1ccc(NC(=O)CN(C)Cc2cc(=O)n3c(-c4ccccc4)csc3n2)cc1OCC,n,17.8µM,n,n
Cc1cc(Nc2ccccc2)n(-c2cccc(Cl)c2)n1,n,n,n,14µM
C=CCc1cccc(CNc2ccc(Br)cc2)c1O,n,n,n,22.4µM
CCOC(=O)c1c(N)sc2c(O)c(Br)ccc12,n,n,n,11µM
CC(C)Sc1cc(N2CCCC2)nc(-c2ccccc2Cl)n1,n,n,n,14µM
Cn1ccc2c(-c3ccc(C(C)(C)C)cc3)cc3c(c21)C1CCC3O1 (configuration not stated),n,n,n,n
Cc1nn(-c2ccccn2)c2c1-c1nc(N)sc1CC2,12.6µM,x,x,x
CC(C)CC(NC(=O)OC(C)(C)C)c1cn([C@@H](CCCCNC(=O)OC(C)(C)C)C(=O)N2CCN(C(=O)OC(C)(C)C)CC2)nn1 (some centres not stated),n,7.9µM,n,n
SMILES,aSyn yeast inh,FUS yeast rescue,Abeta yeast res,TDP-43 yeast inh
COc1ccc(-n2cc(-c3ccccc3)c3c(N4CCCC(C)C4)ncnc32)cc1 (configuration not stated),x,n,n,u
COc1ccccc1C1CC(c2c(-c3ccccc3)c3cc(Cl)ccc3[nH]c2=O)=NN1S(C)(=O)=O (configuration not stated),n,u,n,n
Cc1cc(=O)n(CC=C(Cl)Cl)c2ccccc12,n,u,n,12.6µM
O=C(Nc1ccc(Cl)cc1Cl)Nn1cnnc1,n,n,n,n
CC(=O)NCc1ccc(C(=O)CCl)cc1,n,n,n,n[9.22 µM]
c1ccc(CNc2ncnc3sc4c(c23)CCCC4)nc1,n,n,n,13µM
CCOC(=O)/C(=N\Nc1cccc(Cl)c1)Sc1nnc(-c2ccc(OC)cc2)n1C,n,x,n,32µM
CC(=O)OC1CCC2(C)C(CCC3C4CC=C(C(C)=O)C4(C)OC(=O)CC32)C1 (configuration not stated),n,n,n,n
CC1CCc2sc3nc(NCc4ccco4)n4ncnc4c3c2C1 (configuration not stated),n,n,n,25µM
O=Cc1ccc(OC(=O)/C=C/c2ccccc2)cc1,n,n,n,18µM
COc1ccc2[nH]c3c(Cl)ncnc3c2c1,n,x,n,12.6µM
COCCCNC(=O)CSc1nnc(-c2cccnc2)n1C1CCCCC1,x,n,x,x
Cc1cc(C)cc(NS(=O)(=O)c2cnc(Cl)c(Cl)c2)c1,n,n,n,35µM
COc1ccc(C)cc1NC(=O)COC(=O)c1ccc2c(c1)OCO2,n,n,n,n
Cc1ccc(CNC(=O)c2ccc(N3CCC4(CC3)CC(c3ccccc3)=NO4)c(NC(=O)c3ccco3)c2)cc1,n,17.8µM,n,n
O=C(NC(=S)Nc1ccccc1Cl)C1CC1,n,n,n,10µM
Cc1cccc(-c2nc(C(N)=O)c3c(n2)n(-c2ccc4c(c2)OCO4)c(=O)n3C)c1,x,n,n,n
COc1cccc(NC(=O)C(Cc2ccccc2)n2cccc2)c1 (configuration not stated),n,n,n,13µM
CC1(C)Cc2c(C#N)c(N3CCN(C(=O)c4ccccc4)CC3)nc(Cc3ccccc3)c2CO1,n,n,n,n
CCCCC(=O)N[C@H]1CC[C@@]23CCCN2C(=O)CCC[C@H]3[C@H]1C,x,n,x,x
O=C(NC1CCCCN(Cc2cccc(Cl)c2)C1=O)c1cccs1 (configuration not stated),x,n,x,x
CC(=O)c1cc(-c2cccc([N+](=O)[O-])c2)c(=O)n2c1CCC2,x,n,x,x
Clc1ccc(-c2nnc(-c3cccnc3)o2)cc1,n,n,n,13µM
CN(C)c1ccc(N=Cc2ccncc2)cc1,n,x,x,x
Cc1ccc(CNS(=O)(=O)c2ccc3c(c2)CC(C)N3C(=O)C2CCC2)cc1 (configuration not stated),x,n,n,n
SMILES,aSyn yeast inh,FUS yeast rescue,Abeta yeast res,TDP-43 yeast inh
Clc1cccc(CNc2ccn3nc(-c4ccco4)cc3n2)c1,u,n,n,15.8µM
Cn1ccc2c(-c3ccc(CO)cc3)cc3c(c21)C1CCC3O1 (configuration not stated),u,n,n,n
CC(=O)NC(c1ccc(N(C)C)cc1)c1cc(Cl)c2cccnc2c1O (configuration not stated),n,n,n,28.2µM
COc1ccccc1N1CCN(C(=O)c2cc(=O)c3c(C)cc(C)cc3o2)CC1,n,n,n,25µM
COc1ccc(N2CCN(CCNS(=O)(=O)c3ccccc3[N+](=O)[O-])CC2)cc1,x,n,x,x
COc1ccc(CNC(=O)c2cc3sccc3n2C)cc1,x,n,n,35.5µM
CSc1ccc(Cc2ccc(Cl)cc2Cl)nn1,n,n,n,11.2µM
COc1cc(CN(C)c2ncnc3sccc23)ccc1OC(F)F,n,n,n,18µM
Cc1cccc(OCC(=O)Nc2ccc3nc(C)sc3c2)c1,n,n,n,2.5µM
OC(c1cccc(Cl)c1)c1nc(/C=C/c2ccccc2)cs1 (configuration not stated),n,n,n,8.91µM
O=C(O)c1ccccc1-n1c2ccccc2c2ccccc21,u,n,n,20µM
Cc1ccc(Cc2c(-c3ccc(Br)cc3)nc3ccc(Cl)cn23)cc1,n,n,n,n
O=[N+]([O-])c1nn(-c2ccc3c(c2)OCCO3)n(O)c1=NCc1ccc(F)cc1Cl,n,n,n,22µM
O=C(CC1CCCC1)N1CC[C@H]2[C@H](CCCN2Cc2cc(F)cc(F)c2)C1,x,n,x,x
CCOC(=O)c1c(C)oc2nc(C)nc(Nc3cc(C)cc(C)c3)c12,x,n,n,n
Cc1ccc(-c2nonc2NC(=O)c2ccco2)cc1C,x,n,n,20µM

# Screening results: PubChem BioAssay, National Center for Advancing Translational Sciences (NCATS)
